Data taken from article PMC3795721, “Screening for Protein-DNA Interactions by Automatable DNA-Protein Interaction ELISA”.

Molecular target: AT4G31550 (Arabidopsis thaliana, UniProt Q9SV15 228-325)
Test: DPI-ELISA; DPI-ELISA, streptavidin 384-well plate, 1-2 pmol biotinylated dsDNA per well, crude native E. coli extract, anti-His detection; buffer as in Brand et al. [46],; high values mean tight binding
Details: tags: C-terminal His (pET-DEST42); label: 5' biotin on forward strand; dsDNA, one strand shown

AT4G31550, sequence (Q9SV15 228-325): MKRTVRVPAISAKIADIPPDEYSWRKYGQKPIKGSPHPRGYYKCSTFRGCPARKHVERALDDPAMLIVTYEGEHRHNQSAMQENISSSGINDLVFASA

Row | Sequence | binding signal [absorbance]
1 | AAAAAAAGGTCATTGCTGCTGGTGTTAAAA | 0.735 ± 0.106
2 | AAAAAATGCAACGCTCCTTTCCCGCTAAAA | 0.535 ± 0.106
3 | AAAAAACTGACCGTCAGCGCCCACGCAAAA | 1.45 ± 0.424
4 | AAAAAATCCATTCTTCGCGTTTATCCAAAA | 0.53 ± 0.0849
5 | AAAAAACGTATTGATGTCTATTTCAAAAAA | 0.575 ± 0.0919
6 | AAAAAACATTCCTAGTTCATGTTACTAAAA | 0.665 ± 0.134
7 | AAAAAAGGCTCCGGCCCCCAATCGCAAAAA | 0.61 ± 0.0566
8 | AAAAAACTTCCCTCCTTGTCCTCCCCAAAA | 0.66 ± 0.113
9 | AAAAAAGTTCGGGGCTTGGTTTGGAAAAAA | 0.765 ± 0.205
10 | AAAAAATTCTAACTTAGCCTATGTCCAAAA | 0.695 ± 0.163
11 | AAAAAATACGTCTACGTGGTTGTCGTAAAA | 0.72 ± 0.127
12 | AAAAAACTGGTGTATCTCCTCAATTAAAAA | 0.635 ± 0.0636
13 | AAAAAATATGGCACTCGCCGCACATCAAAA | 0.755 ± 0.191
14 | AAAAAATCTTACCCCTCCGCTTCTATAAAA | 0.72 ± 0.255
